The entries come from a sample that favours hits as a whole.
PL synth Enamine = blocks phospholipid synthesis in CHO cells, Enamine compounds; ZR-82 CHO cells, pyrene fatty acid UV survival, CellTiter Blue; peroxisome-deficient CHO-K1 mutant line; plus DGAT-1, DGAT-2 and ACAT inhibitors; calls only at 10 µM; hit rate 0.4% among 20,000; AID 1347385;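 active means cell survival signal 2 SD away from solvent-only control wells, confirmed on one or two retests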;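 further: 3 h compound exposure then viability read about one day after UV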
* hit, by the source's call; i = inactive; + = active, no number.

SMILES	PL synth Enamine
CN1/C(=C\C=Nc2c(F)c(F)c(F)c(F)c2F)C(C)(C)c2ccccc21	i
CCc1nnc(NC(=O)C2=CN3CCS(=O)(=O)N=C3C=C2)s1	i
CN(C)c1ccc(N=Nc2ccc(S(=O)(=O)O)cc2)cc1	i
CN=c1scc(-c2ccccc2)n1/N=C/c1c[nH]c2ccccc12	i
COc1ccc(OC)c(N=Nc2c(C)nn(-c3ccccc3)c2N)c1	i
O=[N+]([O-])c1ccc(Nc2ccc(F)cc2)c(S(=O)(=O)N2CCOCC2)c1	i
O=[N+]([O-])c1ccc(N=Nc2c(O)[nH]c3ccc(Br)cc23)cc1	+
CN(C)P(=NC(=S)Nc1ccc(SC(F)F)cc1)(c1ccncc1)N(C)C	i
O=C(/C=C/c1cccs1)NC1CCCC1	i
CC1(C)Oc2ccccc2C2CC(c3ccc(-c4ccccc4)cc3)=NN21 (centres undefined)	i
C(=Nc1nccs1)N1CCOCC1	i
C(=N\Nc1ccc(N2CCOCC2)nn1)/C1=C(N2CCOCC2)C(=C/c2ccccc2)/CC1	i
Oc1[nH]c2ccc(Br)cc2c1N=Nc1ccccn1	i
C=CCN=c1scc(-c2cccc(Br)c2)n1/N=C/c1ccc(SC)cc1	i
CCn1c(SC(C)c2nnc(-c3cccs3)o2)nnc1C1CC1 (centres undefined)	i
CC(C)(C)N/N=C/c1cc(Br)c(O)c(Br)c1	i
O=S(=O)(Nc1nc2ccccc2nc1Sc1ccccc1Cl)c1ccc(Br)cc1	i
CC(C)(C)c1ccc(/C=N/OCc2ccc(CO/N=C/c3ccc(C(C)(C)C)cc3)cc2)cc1	i
FC(F)(F)c1cccc(/C=N/Nc2nncc3ccccc23)c1	i
O=C(c1ccccc1)C(Sc1nnc(-c2ccc3c(c2)OCO3)o1)c1ccccc1 (centres undefined)	+
c1ccc(-c2ccc(-c3cn4c(n3)SCC4)cc2)cc1	i
c1ccc(N=Nc2c3[nH]c4ccccc4nc-3c3ccccc23)cc1	+
CC1CCC2(CC1)NC(=O)N(NC(=O)c1cc3c(s1)CCC(C)C3)C2=O (centres undefined)	i
C(=C\c1cn(-c2ccccc2)nc1-c1cc2ccccc2o1)/c1nc2ccccc2s1	+
O=S1(=O)CC2SC(=S)N(c3cccc(Br)c3)C2C1 (centres undefined)	i
SMILES	PL synth Enamine
c1ccc(N/N=C2\CCCc3ccccc32)nc1	i
O=[N+]([O-])c1cc2c(cc1C=Nc1ccc(Cl)cc1C(F)(F)F)OCO2	i
O=C(CC1OC(=O)c2ccccc21)NCc1nnc2ccccn12 (centres undefined)	i
CN1/C(=C/C=C2C(=O)NC(=O)NC2=O)Sc2ccccc21	i
CCn1c2ccccc2c2cc(P(=Nc3ccc(S(N)(=O)=O)cc3)(N3CCCC3)C(C)(C)C)ccc21 (centres undefined)	i
Cc1cc(C(C)(C)C)cc(C)c1CSc1ncnc2ccccc12	i
O=C(N/N=C1\CCSc2ccc(F)cc21)C1COc2ccccc2O1 (centres undefined)	i
FC(F)n1c(=S)n(C(F)F)c2ccccc21	i
O=C1CCCC(O)=C1N=Nc1ccc2c(c1)OCO2	i
O=C(COc1ncnc2c(Cl)cc(Cl)cc12)c1ccc[nH]1	i
c1ccc(N=Nc2ccc(-n3nncc3C34CC5CC(CC(C5)C3)C4)cc2)cc1	i
CCC(=O)N(c1nnc(SCc2cc(=O)n3cc(Br)ccc3n2)s1)C1CC1	i
O=C1Nc2ccc(Br)cc2C12NNc1ccccc1O2 (centres undefined)	+
O=C(OCc1cc(=O)n2cc(Br)ccc2n1)c1ccc(Br)o1	i
c1coc(-c2nnc(SCc3nnc(-c4cccs4)o3)o2)c1	i
Cc1nc(N)sc1N=Nc1ccc(Br)cc1	+
O=C(CCN1C(=O)C2CCCCC2C1=O)NNC(=O)CC12CC3CC(CC(C3)C1)C2 (centres undefined)	i
CCOC(=O)c1c(C)[nH]c(N=Nc2ccc3c(c2)OCO3)c1C	+
Cn1c(-c2ccc(Cl)cc2)n[nH]c1=S	i
Cc1[nH]c2ccccc2c1N=Nc1cccnc1	i
CN1/C(=C2\C=NN(c3ccccc3)P2(=O)Nc2ccc([N+](=O)[O-])cc2)C(C)(C)c2ccccc21 (centres undefined)	+
CN(C)c1ccc(N=Nc2ccccc2Cl)cc1	+
c1ccc(-c2nnc(-c3ccc4c(c3)OCO4)nc2-c2ccccc2)cc1	i
CC1=C(c2ccccc2)N2CCS(=O)(=O)N=C2S1	i
Clc1ccc(/C=N/Nc2ccc(-n3ccnc3)nn2)cc1	i
SMILES	PL synth Enamine
Cn1c(CC2CCS(=O)(=O)C2)nnc1SCC(=O)c1c(N)n(C2CC2)c(=O)[nH]c1=O (centres undefined)	i
CCOc1ccc2c(c1)-c1c(sn(-c3ccc(CC)cc3)c1=S)C(C)(C)N2	i
CCc1cc2c(SCC(=O)Nc3cc(C(C)(C)C)no3)ncnc2s1	i
COC(=O)c1c(C)[nH]c(C(=O)C(C)Sc2nncn2C)c1C (centres undefined)	i
Cc1nn(-c2ccccc2)c2c1P(=S)(Nc1ccc([N+](=O)[O-])cc1)/C(=C1/N(C)c3ccccc3C1(C)C)C=N2 (centres undefined)	i
Cc1cc(C(C)(C)C)cc(C)c1C[n+]1ccc2ccccc2c1	+
CCCCN(CCCC)[P+](Nc1n[nH]c(=O)[nH]c1=O)(N(CCCC)CCCC)N(CCCC)CCCC	+
Cc1cc(C(=O)Cn2ncc(Cl)c(Cl)c2=O)c(C)n1C	i
Cc1cc(=S)[nH]c2ccccc12	i
c1ccc2cc(OCc3nc4ccccc4s3)ccc2c1	+
CSc1ccccc1N=C/C=C1/N(C)c2ccccc2C1(C)C	i
OCCCNc1ncnc2sccc12	i
Cc1n[nH]c(C)c1S(=O)(=O)N1CCN(c2ncccn2)CC1	i
Nc1nc(=O)c2cccnc2s1	i
CCN(CC)S(=O)(=O)c1ccc(N/N=C2\CCSc3ccc(F)cc32)nc1	i
Cn1c(SCc2nc3ccsc3c(=O)[nH]2)nnc1C1CC1	i
Cn1nc(CC(=O)N2CC(C(=O)N3CCOCC3)Oc3ccccc32)c2ccccc2c1=O (centres undefined)	i
COC(=O)c1c(NC(=O)COC(=O)C23CC4CC(CC(Br)(C4)C2)C3)sc2c1CCC2	i
CNS(=O)(=O)c1ccc(/C(C)=N/Nc2cc(C)c3cc(C)cc(C)c3n2)cc1	+
O=C1CCC(C(=O)OCC(=O)NC2CCCC2)=NN1	i
CCC(CO)[n+]1c(C)cc(C=C2Sc3ccccc3N2Cc2ccccc2)cc1C (centres undefined)	+
Cc1ccc(-c2csc(=NC(C)C)n2/N=C/c2ccc(Cl)cc2)cc1C	+
CC(C)NC(=S)N/N=C1\CCCCC1C1CCCCC1 (centres undefined)	+
CN=c1scc(-c2ccc(Br)cc2)n1/N=C/c1ccccc1F	i
Cn1/c(=N/N=C/c2cn(-c3ccccc3)nc2-c2cc3ccccc3o2)sc2ccccc21	i
SMILES	PL synth Enamine
Cc1ccc(-n2nc(C)c(N=Nc3ccccc3C)c2N)cc1	i
CN1/C(=C\P(=Nc2cccc3ccccc23)(Oc2cccc3ccccc23)c2ccccc2)C(C)(C)c2ccccc21 (centres undefined)	i
COc1ccccc1N=Nc1c(O)ccc2ccccc12	i
Cc1cc(NC(=O)NC2CCCC(C)C2C)no1 (centres undefined)	i
C=C(C)CNC(=S)N/N=C/C1=CCC2CC1C2(C)C (centres undefined)	i
Cn1cc(S(=O)(=O)N2CCC(C(=O)O)CC2)cc1C(N)=O	i
CCC1(C)Oc2ccccc2C2CC(c3ccccc3)=NN21 (centres undefined)	i
